# Test results reported in PubChem BioAssay (NCI).
# This is part of a sample that, as a whole, favours compounds with a hit. Of some 83,000 tested, about 20% had one in any assay.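 Interpretation: 100, growth as untreated; towards 0, rising growth inhibition; 0, no net growth; 0 to -100, cell death. Compounds scoring below 10 were considered active.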 Values without a mark were called inactive. Activity calls are given as the source filed them.
# Experiments:
# Assay in all cases: NCI-60 one-dose screen, 48 h (100 = growth as untreated, 0 = no growth, -100 = all killed)
# Conditions in all cases: 10 µM unless noted
# SR leukemia = test system: SR leukemia
# RPMI-8226 leukemia = test system: RPMI-8226 leukemia
# OVCAR-8 ovarian = test system: OVCAR-8 ovarian
# OVCAR-5 ovarian = test system: OVCAR-5 ovarian
# OVCAR-4 ovarian = test system: OVCAR-4 ovarian
# SK-OV-3 ovarian = test system: SK-OV-3 ovarian
# IGROV1 ovarian = test system: IGROV1 ovarian
# OVCAR-3 ovarian = test system: OVCAR-3 ovarian
# HS 578T breast = test system: HS 578T breast
# NCI/ADR-RES ovarian = test system: NCI/ADR-RES ovarian
# T-47D breast = test system: T-47D breast
# BT-549 breast = test system: BT-549 breast
# MDA-MB-435 melanoma = test system: MDA-MB-435 melanoma
# SW-620 colon = test system: SW-620 colon
# MCF7 breast = test system: MCF7 breast
# HCT-116 colon = test system: HCT-116 colon
# KM12 colon = test system: KM12 colon
# HCC-2998 colon = test system: HCC-2998 colon
SMILES,growth (SR leukemia),growth (RPMI-8226 leukemia),growth (OVCAR-8 ovarian),growth (OVCAR-5 ovarian),growth (OVCAR-4 ovarian),growth (SK-OV-3 ovarian),growth (IGROV1 ovarian),growth (OVCAR-3 ovarian),growth (HS 578T breast),growth (NCI/ADR-RES ovarian),growth (T-47D breast),growth (BT-549 breast),growth (MDA-MB-435 melanoma),growth (SW-620 colon),growth (MCF7 breast),growth (HCT-116 colon),growth (KM12 colon),growth (HCC-2998 colon)
CCCCCCCC/C=C\CCCCCCCCOc1ccc(CC(=O)NCC[N+]2(C)CCCC2)cc1,50.3%,58.2%,50.4%,25%,62.1%,104%,-11.8% (active),84.3%,84.2%,111%,77.2%,73.6%,77.2%,54.5%,57.1%,53.2%,27.5%,
Cc1ccccc1NC(=O)Cn1cc(CN2CCN(c3ccnc4cc(Cl)ccc34)CC2)nn1,86.8%,79.7%,103%,103%,94%,95.6%,99.8%,105%,85.5%,99.1%,92.4%,93.4%,99.4%,94.2%,93.9%,100%,91.5%,
O=C(Nc1ccccc1C(F)(F)F)C1=NCCCCN1,102%,99.6%,99.9%,94.7%,99%,108%,101%,101%,99.8%,103%,101%,105%,100%,92.9%,99.7%,99.5%,102%,
COc1ccc(-c2cc(-c3ccc(Cl)cc3)c(C#N)c(=O)n2CCCCC(=O)NO)cc1,40.3%,34%,53.9%,63.9%,74.9%,89.3%,69%,75%,87.8%,10.8%,83.2%,59.8%,91.1%,80%,76.7%,62.7%,86.9%,
COc1cc2c(cc1OC)CC[N+](CCC[N+](C)(C)C)=C2,89.8%,103%,110%,91.5%,99%,92.9%,99.6%,108%,111%,102%,103%,92.8%,103%,113%,95.1%,95.2%,103%,
CCOC(=O)c1c(NC(=S)Nc2ccc([N+](=O)[O-])cc2)sc2c1CCCCC2,61.7%,46.7%,77.3%,93.7%,71.6%,66%,89.7%,65.1%,81.8%,54%,58.9%,86.3%,88.2%,98.8%,70.1%,70.5%,72.2%,96.8%
CC(C)(C)[C@H](OCc1cn([C@H]2C[C@@H](O)[C@@H](CO)O2)c(=O)[nH]c1=O)c1ccc(C#Cc2ccccc2)cc1[N+](=O)[O-],35.7%,36.8%,87%,97.6%,85%,93.5%,88%,87.7%,77.9%,87.5%,53.6%,27.6%,92.6%,101%,3.01% (active),32.3%,84.9%,87.1%
COc1cc2c(c(OC)c1OC)CCC(c1cccc(C(=O)Nc3ccccc3Br)c1)O2 (stereo not drawn),75.6%,83%,80.1%,90.6%,85.3%,81%,89.2%,100%,86.2%,99.2%,68.6%,69.6%,94%,99.6%,91.8%,74.7%,101%,
COC(=O)CNC(=O)c1ccc(NC(=O)c2[nH]c(C)c(Cl)c2Cl)c(O[C@H]2CCNC2)c1,83.7%,96.7%,101%,112%,110%,96.6%,111%,114%,92.8%,112%,101%,102%,105%,103%,105%,96.1%,104%,115%
O=C(/C=C/C12c3ccccc3C(c3ccccc31)C1C(=O)NC(=O)C12)c1cccs1 (stereo not drawn),20.3%,1.76% (active),18.4%,48%,60%,59.1%,37%,-0.389% (active),36.2%,26.6%,39.9%,33.5%,4.93% (active),27.1%,14.2%,14.4%,22.6%,99.4%
O=C(Nc1ncc(Cc2cc(C(F)(F)F)ccc2Cl)s1)C(=S)N1CCOCC1,92.1%,81.9%,95.2%,94.7%,84.5%,92%,84.3%,105%,92.6%,91.3%,73.9%,99%,85.9%,93.2%,82%,81.8%,97.7%,
Cc1cc(C(=O)Nc2cc(Nc3ncccc3-c3ncnc4nc[nH]c34)ccc2F)cc(C(C)(C)C#N)c1,32.1%,24%,39.9%,30.3%,53.2%,87%,3.72% (active),52.1%,44.6%,49.9%,47%,54.5%,33.2%,,62.4%,14.1%,35.9%,35.3%
CCCS(=O)(=O)Nc1cccc(Nc2ncnc3cc(NC(=O)CCl)ccc23)c1Cl,2.37% (active),-32.1% (active),0.271% (active),-65% (active),-38.3% (active),-4.59% (active),-52.6% (active),-85.3% (active),10.5%,49.9%,-41.8% (active),-68.2% (active),-46.9% (active),-33.6% (active),-13% (active),,-32.2% (active),4.99% (active)
COc1ccc(S(=O)(=O)NC2c3ccccc3CC2O)cc1OC (stereo not drawn),100%,104%,107%,104%,117%,115%,106%,112%,98.8%,105%,105%,112%,105%,,97.3%,104%,101%,99.8%
C=CCn1c(SCC(=O)Nc2ccc(C(=O)/C=C/c3cc(OC)c(OC)c(OC)c3)cc2)nnc1-c1cc(-c2ccc(S(N)(=O)=O)cc2)nc2ccccc12,28.1%,4.9% (active),57.2%,123%,83.7%,111%,80.4%,81.1%,108%,103%,81.1%,75.2%,80.2%,76.8%,26.5%,,59.8%,105%
CC(C)n1nc(-c2ccc3oc(N)nc3c2)c2c(N)ncnc21,9.35% (active),-6.46% (active),-17.5% (active),-9.99% (active),-32.2% (active),-32.6% (active),-27.3% (active),-6.08% (active),-35.8% (active),-20.6% (active),-36% (active),-23.9% (active),-13.5% (active),6.36% (active),-4.22% (active),,-0.425% (active),9.05% (active)
O=C1NCCN1/N=C/c1c(Cl)n(Cc2ccc(Cl)cc2)c2ccccc12,78.4%,82.6%,78.7%,96.8%,79.1%,146%,24.9%,84.8%,90.3%,90.8%,113%,79.2%,85.6%,108%,84.7%,,110%,95.9%
